Screening data from PubChem.
A549 tox = A549 cytotoxicity, counter-screen for Nrf2 inhibitors | A549 ARE-Fluc cells, CellTiter-Fluor viability, 18-24 h | Potency, µM (highest dose often 46 µM), without a hit: at the top dose activity change, negative = cytotoxicity, usual class: inhibitors | 390,000 compounds, 0.16% hits | AID 504648; note: % is set by controls: 0 for no effect and ±100 for the full control effect
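A549 ARE_Fluc cells in 5% FBS OPTI-MEM were exposed to compounds in concentration-response for 18-24 h at 37 deg C. Viability was read by CellTiter-Fluor fluorescence (Ex 405/Em 525) after 30 min, before the luciferase read.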
ELG1 DNA repair = ELG1-dependent DNA repair inhibition. HEK293T ELG1-luciferase reporter, luminescence, 16 h; DNA damage induced by 5-fluorouridine. Potency, µM (titrated, usually from 46.1 µM), without a hit: at the top dose activity change, negative = inhibition, usual class: inhibitors. 330,000 compounds, 2.3% hits; note: % is set by controls: 0 for no effect and ±100 for the full control effect; nearly all actives have a fitted effect of over 55% in size
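Quantitative HTS, concentration-response format. 2,000 cells/well co-treated with 5-fluorouridine and compound, 16 hr in 5% CO2 at 37 °C; ONE-Glo luminescence read after 30 min.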
Nrf2 block = blocks Nrf2 signaling; A549 ARE-Fluc reporter, luciferase luminescence, 18-24 h; Potency, µM (series often up to 46 µM), for the others: at the highest dose activity change, negative = inhibition, usual class: inhibitors; 360,000 compounds, 2.1% hits; AID 504444; note: % is set by controls: 0 for no effect and ±100 for the full control effect; nearly all actives have a fitted effect of over 60% in size
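Two sequential reads on A549 ARE_Fluc cells exposed to compound for 18-24 h: a CellTiter-Fluor fluorescence read for viability, then a luciferase luminescence read for Nrf2/ARE activity.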
Nrf2 activator = activators of Nrf2 (ARE) signaling; AREc32 ARE-luciferase reporter (MCF7-derived line), luminescence, 24 h; 410,000 compounds, 0.31% hits; Potency, µM (titrated, usually from 46.1 µM), without a hit: top-dose activation, usual class: activators; note: % of control where 0% means no effect; nearly all actives have a fitted effect of over 65% in size
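ARE-driven firefly luciferase activity in AREc32 cells measured after a 24 hr compound exposure at 37 deg C, using Steady-Glo reagent and a 30 min room-temperature hold.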
* hit, by the source's call; ? = inconclusive; nt = not tested or not shown; [ ] = remark or other dose. This is a sample that favours compounds with a hit; in the whole collection about 3.7% have one here. Calls come from the whole dose curve; as a rule, active = well fitted curve in the direction sought with a large enough effect; inconclusive = small, poorly fitted or top-dose-only effect, or another doubt; inactive = no such curve, though single readings can be large; an effect the other way counts as inactive or inconclusive. Potency is the fitted concentration of half-maximal effect.

SMILES	A549 tox	ELG1 DNA repair	Nrf2 block	Nrf2 activator
Cc1cc(C)c(NC(=O)Cn2c(=O)n(Cc3ccc(C(=O)NCc4ccc5c(c4)OCO5)cc3)c(=O)c3ccccc32)c(C)c1	-16.3%	nt	14.6µM*	-1.3%
CCN(c1ccccc1)S(=O)(=O)c1ccc(C(=O)Nc2cccc(C)n2)cc1	-17.8%	?	18.4µM*	0.2%
O=C(Nc1sc2c(c1C(=O)O)CCCC2)c1ccc(Cl)cc1	?	?	6.51µM*	0.3%
COc1ccc(/C=C2\SC(=O)NC2=S)cc1OC	11.6µM*	?	?	?
O=[N+]([O-])c1ccc(O)c(-c2ccnc3cc(-c4ccccc4)nn23)c1	16.4µM*	nt	18.4µM*	8.6%
O=C(CSc1ncnc2ccccc12)c1ccco1	-15.2%	?	23.7%	2.82µM*
COc1ccc(Nc2ccnc3ccccc23)cc1	-16.1%	16.4µM*	nt	-0.4%
COc1cc(NS(=O)(=O)c2c(C(=O)N3CCCCC3)c(C)n(C)c2C)cc(OC)c1OC	-3.3%	nt	16.8%	-0.5%
O=C(COC(=O)C1(c2ccccc2F)CCCC1)NCc1cccs1	-11.2%	?	20.6µM*	-0.1%
CCn1c(CSc2nnc(C)n2-c2ccccc2)nc2cc(S(=O)(=O)N(C)C)ccc21	?	-0.2%	2.4%	0.2%
CCOC(=O)N1CCN(S(=O)(=O)c2ccc3c(c2)SCC(=O)N3)CC1	2.1%	20.6µM*	?	2.2%
COc1ccc(C2Nc3ccccc3C(=O)N2CC(C)(C)C)cc1COc1ccc(NC(C)=O)cc1 (stereo not drawn)	-9.4%	nt	-1.0%	nt
Cc1nc2scc(-c3ccccc3)c2c(=O)n1N	-2.3%	-9.8%	-9.7%	0.5%
C[C@H]1COc2cc(N3CCC[C@@H]3CO)ccc2S(=O)(=O)N1	nt	nt	nt	-1.0%
COc1cccc(N2CCN(c3ccc4nnc(CCC(=O)Nc5cccc(C(C)=O)c5)n4n3)CC2)c1	-3.9%	16.9%	0.5%	-0.3%
Cc1cccc(Oc2cc([N+](=O)[O-])cc3c2C(=O)Nc2ccccc2O3)c1	-12.7%	4.4%	16.4µM*	7.2%
Cn1c(NC(=O)c2cccs2)cc(=O)n(C)c1=O	-4.0%	0.0%	10.3%	9.8%
Cc1ccc(N(CC(=O)Nc2ccc3c(c2)OCCO3)S(=O)(=O)c2c(C)noc2C)cc1	-7.1%	16.4µM*	-27.9%	0.2%
COc1ccc(OCCn2c(NC(=O)c3ccco3)nc3ccccc32)cc1	-11.9%	12.6µM*	?	7.2%
O=[N+]([O-])c1ccc(Oc2ccc(Oc3ccc(C(F)(F)F)cn3)cc2)nc1	-0.2%	?	16.4µM*	0.0%
CC1=C(C(=O)N(C(C)C)C(C)C)CC(CC(=O)NCCCN(C)C)C(=O)N1CCCN1CCCC1=O (stereo not drawn)	nt	nt	nt	0.6%
COc1ccc(N(Cc2ccccc2)S(=O)(=O)c2cccc(C(=O)Nc3ccccn3)c2)cc1	-12.1%	-7.2%	-4.4%	-0.5%
COc1ccc(Nc2nc(-c3ccccc3)nc3ccccc23)cc1	-1.6%	20.6µM*	12.6%	1.2%
COc1cc(NCCCCC(C)N)c2nccc(C)c2c1 (stereo not drawn)	nt	nt	nt	-6.0%
CC1CN(S(=O)(=O)c2ccc(C(=O)OCc3ccc(C#N)cc3)cc2)CC(C)O1 (stereo not drawn)	-4.0%	-13.0%	4.2%	0.2%
SMILES	A549 tox	ELG1 DNA repair	Nrf2 block	Nrf2 activator
CCN(CC)S(=O)(=O)c1cccc(C(=O)Nc2cc(C)nn2-c2ccccc2)c1	-3.9%	23.1µM*	-9.9%	-0.8%
CC(C)C(=O)Nc1ccc(S(=O)(=O)N2CCC(c3nc4ccccc4[nH]3)CC2)cc1	-7.5%	5.8µM*	-20.9%	0.6%
O=C(CSc1nnc(CNC(=O)c2ccccc2F)o1)NC1CCCCC1	-4.8%	4.2%	10.1%	-0.3%
CC(NC(=O)COC(=O)c1c[nH]c2ccccc12)c1ccccc1 (stereo not drawn)	-17.3%	?	20.6µM*	1.9%
O=C(NC1CC(=O)N(c2ccc(Cl)cc2)C1)c1cc2ccccc2o1 (stereo not drawn)	4.1%	nt	nt	0.3%
O=C(c1ccc(Cl)cc1)C1CCN(C(=O)NC2CCCCC2)CC1	-8.5%	?	18.4µM*	-0.2%
Cc1ccc(CN2CCC[C@]3(N[C@H](c4ccc(C(F)(F)F)cc4)[C@@H]4C(=O)N(Cc5ccccc5)C(=O)[C@@H]43)C2=O)cc1	nt	nt	nt	-0.3%
CC(=O)Nc1ccccc1OC1=N[S+](=O)([O-])c2ccccc21	10.1%	nt	10.9%	nt
O=C(NCc1cc(Cl)cc(Cl)c1)c1ccc2nc(COCCO)[nH]c2c1	nt	nt	nt	-0.8%
CNC(=O)c1cccc(NC(=O)C(C)c2ccc3cc(OC)ccc3c2)c1 (stereo not drawn)	-0.1%	0.0%	-10.6%	4.6%
CCCn1nc(C(=O)NC2CCCC2)c2ccccc2c1=O	0.8%	?	-12.0%	-0.9%
COc1ccc(/C(C)=N/NC(=O)Cc2ccc(Cl)cc2)cc1	4.5%	12.6%	-6.1%	-0.4%
COc1ccc(C)cc1NC(=O)CCNS(=O)(=O)c1ccc2c(c1)CCC(=O)N2	-6.3%	0.6%	3.8%	-0.8%
Cn1cccc1C(=O)NC(=O)COC(=O)CNC(=O)CNC(=O)c1ccc(Cl)cc1Cl	1.9%	5.9%	?	-1.2%[9.22 µM]
O=C1C(Cl)=C(NCCCO)C(=O)c2ccccc21	-19.9%	-12.7%	nt	-0.4%
CC(C)N=C(NS(=O)(=O)c1ccccc1)C(Cl)(Cl)Cl	-18.6%	5.17µM*	-8.9%	-1.8%
CCOC(=O)C1=C(c2ccccc2)NC(SCC(=O)NC2CCCCC2)=C(C#N)C1c1ccco1 (stereo not drawn)	-13.2%	18.4µM*	?	0.4%
O=C(N1CCOCC1)N1CCN(S(=O)(=O)c2cccc([N+](=O)[O-])c2)CC1	3.7%	19.3%	?	0.2%
COc1ccc(NC(=O)Nc2nnc(-c3ccco3)s2)cc1	-5.3%	?	?	12.6µM*
CCOC(=O)c1c(NC(=O)CC)sc2c1CCN(Cc1ccccc1)C2	0.0%	-4.4%	0.0%	3.4%
Clc1ccc(CNc2ncnc3[nH]ncc23)c(Cl)c1	-13.8%	nt	23.1µM*	0.4%
CCCC(=O)NC(=S)Nc1cccc(NC(=O)c2ccccc2)c1	0.6%	?	?	4.8%
Cc1cc(C)cc(CSCC(=O)N/N=C/c2ccc(OCC(=O)NCc3ccco3)cc2)c1	-15.4%	-28.2%	14.6µM*	3.7%
O=C(CCl)N(c1ccccc1)C1CCS(=O)(=O)C1 (stereo not drawn)	?	?	23.1µM*	-2.9%
Cc1cc(C)c2cc(CN(Cc3ccco3)C(=O)NCc3ccccc3)c(=O)[nH]c2c1	-20.5%	8.2µM*	-23.3%	4.8%
Oc1ccc(/C=N/Nc2nc(-c3cccnc3)nc3ccccc23)c(O)c1	-13.1%	16.4µM*	20.6µM*	-0.6%
O=C(Nc1cccc(O)c1)c1ccccc1[N+](=O)[O-]	-2.8%	-0.3%	-14.2%	0.1%
COc1ccc(-c2cc(=O)oc3cc(OC(=O)C4CCCCC4)c(Cl)cc23)cc1	-0.5%	3.26µM*	4.1%	-0.8%
